# Screening data as filed in PubChem BioAssay.
# EPAC2 antag: blocks human EPAC2 exchange factor; 0.18% of 360,000 active; Potency, µM (series often up to 114 µM), for inactives: at the highest dose activity, negative = inhibition, usual class: inhibitors; AID 720708; EPAC2 GEF exchange of Rap1B-BODIPY-GDP, fluorescence; Q8WZA2; note: % is set by controls: 0 for no effect and ±100 for the full control effect; nearly all actives have a fitted effect of over 45% in size
# EPAC2 ag: agonists of human EPAC2 (RAPGEF4); EPAC2 activation, biochemical qHTS; response scale: 100% = 6.5 mM cAMP response; Potency, µM (titrated, usually from 154 µM), without a hit: top-dose activation, most hits filed as activators; 0.079% of 360,000 active; AID 720711; note: nearly all actives have a fitted effect of over 50% in size
#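 Readout is BODIPY fluorescence (480 nm excitation, 540 nm emission), which falls as labeled GDP is exchanged off Rap1B. EPAC2 at 100 nM acted on 250 nM RAP1B-BODIPY-GDP with 50 uM GDP present.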
# USP1 inh: inhibitors of human USP1/UAF1 deubiquitinase | O94782 | recombinant USP1/UAF1, Ub-Rhodamine cleavage fluorescence | Potency, µM (series often up to 57.1 µM), for inactives: at the top dose activity change, negative = inhibition, usual class: inhibitors | 0.23% of 390,000 active; note: % is set by controls: 0 for no effect and ±100 for the full control effect; nearly all actives have a fitted effect of over 60% in size
#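 USP1/UAF1 complex (1 nM) preincubated 15 min at room temperature with compound, then Ub-Rho substrate (150 nM final) added. Kinetic fluorescence at 480/540 nm over 6 reads at 60 s intervals; 50 mM HEPES pH 7.8, 0.5 mM EDTA, 0.1 mg/ml BSA, 1 mM TCEP, 0.01% Tween-20.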
# EPAC1 ag: EPAC1 (human) agonism. O95398. EPAC1 agonist qHTS, biochemical assay; response scale: 100% = response to 6.5 mM cAMP. Potency, µM (series often up to 154 µM), for the others: top-dose activation, most hits filed as activators. 0.073% of 360,000 active. AID 720707; note: nearly all actives have a fitted effect of over 60% in size
#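 Nucleotide exchange assay: 100 nM EPAC1 with 250 nM Rap1B loaded with BODIPY-GDP and 50 uM GDP, room temperature. Fluorescence (480/540 nm) read every 5 min for 30 min; signal change normalized to 6.5 mM cAMP as full agonist.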
# EPAC1 antagonist: blocks human EPAC1 exchange factor; 0.14% of 360,000 active; AID 720709; Potency, µM (top dose mostly 115 µM), for inactives: at the highest dose activity change, negative = inhibition, hits mostly inhibitors; EPAC1 GEF assay, Rap1b-BODIPY-GDP exchange fluorescence;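 note: plate controls were vehicle for no effect and positive control for full effect; nearly all actives have a fitted effect of over 50% in size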
# Starred values were filed as active, the others as inactive; i = inactive; ? = inconclusive; · = no result shown; [ ] = remark or other dose. Rows were chosen to be rich in hits. Some 0.45% of all compounds tested hit in one or more screens of this group. Calls come from the whole dose curve; as a rule, active = well fitted curve in the direction sought with a large enough effect; inconclusive = small, poorly fitted or top-dose-only effect, or another doubt; inactive = no such curve, though single readings can be large; an effect the other way counts as inactive or inconclusive. Potency is the fitted concentration of half-maximal effect.
SMILES,EPAC2 antag,EPAC2 ag,USP1 inh,EPAC1 ag,EPAC1 antagonist
COCCn1c(CCC(=O)Nc2ccc(C)c(Cl)c2)nc2cccnc21,·,·,-9.0%,·,·
COC(=O)CCCC1=CC2=CC(=O)C(C)(OC(=O)c3cccs3)C(=O)C2=CN1c1ccc(OC)cc1 (configuration not stated),5.2%,3.6%,-33.9%,2.3%,-3.8%
CC1(C)CC(NCCN2CCN(C3=CC(=C(C#N)C#N)CC(C)(C)C3)CC2)=CC(=C(C#N)C#N)C1,4.7%,-0.8%,-12.4%,-8.2%,6.1%
COc1ccc(Cl)cc1NC(=O)N1CCC(CN2CCc3ccccc3C2)CC1,·,·,-12.3%,·,·
CC(=O)Nc1cccc(NC(=O)c2c(-c3ccccc3)c(-c3ccccc3)nn(C)c2=O)c1,·,·,-25.0%,·,·
O=[N+]([O-])c1ccccc1N=Nc1ccc(O)cc1O,-1.1%,-1.5%,?,-4.3%,?
CN(CC(=O)Nc1ccccc1C(F)(F)F)C(=O)c1cc(-c2cccs2)nn1-c1ccccc1,-2.3%,2.5%,-28.1%,112µM*,-8.6%
Cc1ccc(O)c(C(=O)c2cc(C#N)c(=O)n(-c3nccs3)c2)c1,177.8%,112µM*,17.8µM*,39.8µM*,58.4%
O=S(=O)(NCC(c1ccco1)N1CCc2ccccc21)c1ccccc1 (configuration not stated),5.9%,15.3%,-23.4%,100µM*,-2.0%
Oc1ccc(N=Cc2ccc(OCc3ccccc3)cc2)cc1,?,14.0%,2.82µM*,16.6%,25.1µM*
CCN(CC)c1nc(N)c2c(N)n(-c3ccccc3C)c(=S)c(C#N)c2c1C#N,-6.6%,-9.8%,-21.8%,-23.2%,89.1µM*
COc1ccc(CN=Cc2[nH]c3ccc(Br)c(Cl)c3c2O)cc1,-12.3%,12.8%,14.1µM*,8.5%,-4.4%
O=C(Nc1ccccc1Cl)c1cc(S(=O)(=O)N2CCCCC2)ccc1N1CCOCC1,-9.7%,10.6%,2.5%,12.7%,-6.2%
Cc1ccccc1OCC(=O)OCc1cc(=O)n2ccsc2n1,·,·,-10.9%,·,·
CCCCN(CCCC)CCNC(=O)Cn1nc(CC)n2c(cc3sccc32)c1=O,·,·,-2.8%,·,·
CN1CCN(C2=CC3=CC(=C(C#N)C#N)CCC3CC2)CC1 (configuration not stated),212.7%,100µM*,i[2.29 µM],28.2µM*,i
O=C(NCC1(c2ccccc2)CCCC1)C(=O)Nc1cccc(Br)c1,·,·,18.1%,·,·
O=C1/C(=C\c2ccc(Br)cc2)SC(=S)N1NS(=O)(=O)c1ccccc1,17.8µM*,-11.6%,-26.1%,-5.0%,?
COc1cc(C(=O)NCC(c2cccs2)S(=O)(=O)c2ccc(F)cc2)cc(OC)c1OC (configuration not stated),·,·,2.5%,·,·
O=C1NC(=S)S/C1=C\c1ccc(SCc2ccccc2)o1,?,13.6%,-11.7%,19.0%,22.4µM*
COc1cc(/C=C2/CC/C(=C/c3ccc(O)c(OC)c3)C2=O)ccc1O,6.1%,0.2%,-16.5%,7.1%,-4.9%
O=C1C=C(Nc2ccc(F)cc2)c2ccccc2C1=O,-5.8%,-7.1%,25.1µM*,-9.1%,4.9%
O=c1cc(CSc2ccc(Cl)cc2)[nH]c2[nH]n(-c3ccccc3)c(=O)c12,-24.6%,0.4%,-22.2%,1.6%,?
CCCc1cc(=O)n2c(C(=O)Nc3ccc(OCC)cc3)c(C(=O)Nc3ccc(C)cc3)sc2n1,·,·,-4.3%,·,·
CSc1nc(NCCN(C)C)c2sc3nc(-c4ccco4)c4c(c3c2n1)CCC4,10.7%,16.9%,-23.7%,-7.9%,-7.6%
C=CCOc1ccccc1CN(C(=O)CCl)c1ccc2c(c1)OCO2,12.6µM*,10.5%,-21.8%,-13.7%,-19.1%
Cc1nc(-n2[nH]c3c(c2=O)CCCC3)[nH]c(=O)c1Cc1ccccc1,0.4%,8.8%,28.2µM*,9.2%,16.7%
O=C1c2cccc3cc([N+](=O)[O-])cc(c23)C(=O)N1/N=C/c1ccc(O)cc1O,-2.2%,-0.1%,-14.1%,4.7%,79.4µM*
C#CCOCCOCCOCCNc1nc(N2CCN(C(=O)CCCCCCCCCCNC(=O)[C@H](CCCCN)n3cc(C[C@@H](C)CC)nn3)CC2)nc(N2CCN(C(=O)CCCCCCCCCCNC(=O)[C@H](CCCN=C(N)N)n3cc(C[C@@H](C)CC)nn3)CC2)n1,?,11.3%,?,27.1%,?
